Laboratory results published in article PMC7862700, “An all-to-all approach to the identification of sequence-specific readers for epigenetic DNA modifications on cytosine”.

What was measured:
Experiment in all cases: DAPPL (digital affinity profiling via proximity ligation, sequencing); 10 mM Tris-HCl pH 7.5, 50 mM NaCl, 1 mM DTT, 4% glycerol, room temperature, 30 min; GST-TFs on glutathione beads, 16-mer random dsDNA library, 0.1% formaldehyde crosslink after washing; high values mean tight binding
Conditions in all cases: protein: recombinant; tags: N-terminal GST; dsDNA, one strand shown
[1] = biological target: T1, FLI1 (Homo sapiens, UniProt Q01543 1-452)
T1 sequence: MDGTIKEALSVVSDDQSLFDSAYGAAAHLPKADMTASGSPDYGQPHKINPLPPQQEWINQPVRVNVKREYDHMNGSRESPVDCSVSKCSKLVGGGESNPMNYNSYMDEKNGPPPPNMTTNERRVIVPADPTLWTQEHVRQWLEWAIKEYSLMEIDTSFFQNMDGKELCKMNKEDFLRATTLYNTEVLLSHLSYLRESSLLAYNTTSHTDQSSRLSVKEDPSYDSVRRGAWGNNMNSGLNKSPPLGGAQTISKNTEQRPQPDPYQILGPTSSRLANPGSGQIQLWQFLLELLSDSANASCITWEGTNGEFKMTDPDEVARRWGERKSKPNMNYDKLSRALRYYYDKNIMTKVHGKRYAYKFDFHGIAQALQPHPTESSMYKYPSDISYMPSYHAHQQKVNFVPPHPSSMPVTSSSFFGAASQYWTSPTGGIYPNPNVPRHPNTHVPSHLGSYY
Procedure, shortened: (§1)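 Binding signal is given per hexamer as its read frequency for a factor divided by its frequency in the tag-only sample. GST-fused human transcription factors were expressed in yeast, captured on glutathione beads, barcoded with DNA and pooled with that sample, then incubated with 200 nmole of a 16-mer random double-stranded DNA library in Tris/NaCl/DTT/glycerol buffer for 30 min at room temperature. The pools were then washed, crosslinked, proximity-ligated, amplified by PCR and sequenced on an Illumina NextSeq500.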

[2] = biological target: T2, ELK1 (Homo sapiens, UniProt P19419 1-428)
T2 sequence: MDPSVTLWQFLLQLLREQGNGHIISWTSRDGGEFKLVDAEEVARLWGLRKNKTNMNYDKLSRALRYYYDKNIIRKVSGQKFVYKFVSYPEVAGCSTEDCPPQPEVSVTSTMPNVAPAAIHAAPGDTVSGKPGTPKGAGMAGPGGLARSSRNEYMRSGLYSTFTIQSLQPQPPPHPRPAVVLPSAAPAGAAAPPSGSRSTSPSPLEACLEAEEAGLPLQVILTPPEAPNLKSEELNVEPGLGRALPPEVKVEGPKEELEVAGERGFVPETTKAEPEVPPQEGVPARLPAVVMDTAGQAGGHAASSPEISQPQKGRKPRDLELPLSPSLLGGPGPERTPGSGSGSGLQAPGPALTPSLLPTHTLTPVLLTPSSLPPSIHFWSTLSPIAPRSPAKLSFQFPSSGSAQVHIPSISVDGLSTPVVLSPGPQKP
Procedure, shortened: as §1

[3] = biological target: T3, GABPA (Homo sapiens, UniProt Q06546 1-454)
T3 sequence: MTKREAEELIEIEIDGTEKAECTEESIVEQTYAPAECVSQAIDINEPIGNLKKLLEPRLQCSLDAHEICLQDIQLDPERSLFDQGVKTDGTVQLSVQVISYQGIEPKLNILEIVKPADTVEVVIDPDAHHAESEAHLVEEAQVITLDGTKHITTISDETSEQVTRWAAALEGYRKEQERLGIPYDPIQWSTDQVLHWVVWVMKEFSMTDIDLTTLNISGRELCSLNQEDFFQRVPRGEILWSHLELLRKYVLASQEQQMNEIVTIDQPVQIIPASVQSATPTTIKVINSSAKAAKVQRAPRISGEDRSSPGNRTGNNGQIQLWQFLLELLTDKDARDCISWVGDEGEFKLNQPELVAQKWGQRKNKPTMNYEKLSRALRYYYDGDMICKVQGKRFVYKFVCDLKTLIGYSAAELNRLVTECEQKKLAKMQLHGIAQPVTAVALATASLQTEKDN
Procedure, shortened: as §1

[4] = biological target: T4, ERG (Homo sapiens, UniProt P11308 1-479)
T4 sequence: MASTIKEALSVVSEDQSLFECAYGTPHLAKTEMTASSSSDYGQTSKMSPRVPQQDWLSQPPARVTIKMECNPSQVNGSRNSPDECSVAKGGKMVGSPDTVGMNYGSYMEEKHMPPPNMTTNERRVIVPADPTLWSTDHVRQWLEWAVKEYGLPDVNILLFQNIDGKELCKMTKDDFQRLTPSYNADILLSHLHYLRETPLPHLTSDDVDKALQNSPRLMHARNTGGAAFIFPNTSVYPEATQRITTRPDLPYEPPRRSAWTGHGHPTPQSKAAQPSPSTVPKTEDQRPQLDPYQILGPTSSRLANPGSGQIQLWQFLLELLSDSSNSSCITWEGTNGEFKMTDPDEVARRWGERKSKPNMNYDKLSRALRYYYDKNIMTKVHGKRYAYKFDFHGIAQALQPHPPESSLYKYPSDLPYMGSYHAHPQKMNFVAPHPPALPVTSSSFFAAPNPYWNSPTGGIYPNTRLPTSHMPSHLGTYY
Procedure, shortened: as §1

[5] = biological target: ELF1 (Homo sapiens, UniProt P32519 1-619)
Procedure, shortened: as §1

[6] = biological target: T5, EHF (Homo sapiens, UniProt Q9NZC4 1-300)
T5 sequence: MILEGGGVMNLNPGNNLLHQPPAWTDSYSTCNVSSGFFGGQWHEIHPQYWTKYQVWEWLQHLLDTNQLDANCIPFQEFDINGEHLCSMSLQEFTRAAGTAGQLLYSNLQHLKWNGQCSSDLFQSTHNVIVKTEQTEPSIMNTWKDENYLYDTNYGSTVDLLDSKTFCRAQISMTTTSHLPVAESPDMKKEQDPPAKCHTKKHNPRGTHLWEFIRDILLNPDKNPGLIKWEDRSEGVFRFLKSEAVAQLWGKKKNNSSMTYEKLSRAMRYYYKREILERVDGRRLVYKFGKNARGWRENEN
Procedure, shortened: as §1

[7] = biological target: SPI1 (Homo sapiens, UniProt P17947 1-270)
Procedure, shortened: as §1

[8] = biological target: SPIB (Homo sapiens, UniProt Q01892 1-262)
Procedure, shortened: as §1

[9] = biological target: T6, ELK3 (Homo sapiens, UniProt P41970 1-407)
T6 sequence: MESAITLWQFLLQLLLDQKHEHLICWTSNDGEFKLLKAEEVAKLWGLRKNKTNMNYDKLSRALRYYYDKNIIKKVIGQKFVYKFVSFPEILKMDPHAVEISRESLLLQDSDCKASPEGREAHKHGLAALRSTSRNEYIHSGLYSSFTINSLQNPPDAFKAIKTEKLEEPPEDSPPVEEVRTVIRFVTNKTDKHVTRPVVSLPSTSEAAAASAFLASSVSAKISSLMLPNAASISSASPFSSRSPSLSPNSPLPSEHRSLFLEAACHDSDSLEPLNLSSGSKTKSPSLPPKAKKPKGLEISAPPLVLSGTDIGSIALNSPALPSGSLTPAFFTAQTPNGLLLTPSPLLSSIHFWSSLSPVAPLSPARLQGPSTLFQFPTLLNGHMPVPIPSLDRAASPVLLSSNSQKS
Procedure, shortened: as §1

[10] = biological target: T7, FEV (Homo sapiens, UniProt Q99581 1-238)
T7 sequence: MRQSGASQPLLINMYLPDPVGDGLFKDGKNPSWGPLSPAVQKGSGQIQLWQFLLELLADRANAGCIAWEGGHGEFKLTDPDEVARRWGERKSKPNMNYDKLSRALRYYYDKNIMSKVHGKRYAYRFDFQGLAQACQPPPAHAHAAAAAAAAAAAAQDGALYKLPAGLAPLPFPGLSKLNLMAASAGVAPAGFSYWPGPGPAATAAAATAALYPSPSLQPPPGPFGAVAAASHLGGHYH
Procedure, shortened: as §1

[11] = biological target: ETV5 (Homo sapiens, UniProt P41161 1-510)
Procedure, shortened: as §1

[12] = biological target: T8, SPIC (Homo sapiens, UniProt Q8N5J4 1-248)
T8 sequence: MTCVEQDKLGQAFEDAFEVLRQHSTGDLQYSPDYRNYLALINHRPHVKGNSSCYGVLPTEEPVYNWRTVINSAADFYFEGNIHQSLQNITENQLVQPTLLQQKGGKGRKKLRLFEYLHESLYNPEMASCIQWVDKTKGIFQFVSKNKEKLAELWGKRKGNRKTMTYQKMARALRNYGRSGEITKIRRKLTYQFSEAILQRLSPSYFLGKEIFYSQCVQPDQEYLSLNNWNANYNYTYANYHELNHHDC
Procedure, shortened: as §1

[13] = biological target: ELF4 (Homo sapiens, UniProt Q99607 1-663)
Procedure, shortened: as §1

[14] = biological target: ETV1 (Homo sapiens, UniProt P50549 1-477)
Procedure, shortened: as §1

[15] = biological target: T9, ERF (Homo sapiens, UniProt P50548 1-548)
T9 sequence: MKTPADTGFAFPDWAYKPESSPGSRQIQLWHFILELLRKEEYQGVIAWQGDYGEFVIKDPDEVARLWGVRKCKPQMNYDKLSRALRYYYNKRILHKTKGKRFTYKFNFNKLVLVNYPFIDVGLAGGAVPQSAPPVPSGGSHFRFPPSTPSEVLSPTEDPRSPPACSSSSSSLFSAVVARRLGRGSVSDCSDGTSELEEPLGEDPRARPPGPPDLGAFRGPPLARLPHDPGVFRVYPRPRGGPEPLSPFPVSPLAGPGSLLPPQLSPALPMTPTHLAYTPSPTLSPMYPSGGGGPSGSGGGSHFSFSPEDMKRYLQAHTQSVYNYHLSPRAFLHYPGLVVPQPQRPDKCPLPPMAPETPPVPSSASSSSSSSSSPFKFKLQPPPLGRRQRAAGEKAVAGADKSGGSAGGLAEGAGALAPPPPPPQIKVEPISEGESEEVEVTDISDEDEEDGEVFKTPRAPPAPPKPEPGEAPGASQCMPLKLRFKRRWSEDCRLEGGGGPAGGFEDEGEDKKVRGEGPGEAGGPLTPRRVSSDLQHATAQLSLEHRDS
Procedure, shortened: as §1

[16] = biological target: T10, ETV3L (Homo sapiens, UniProt Q6ZN32 1-361)
T10 sequence: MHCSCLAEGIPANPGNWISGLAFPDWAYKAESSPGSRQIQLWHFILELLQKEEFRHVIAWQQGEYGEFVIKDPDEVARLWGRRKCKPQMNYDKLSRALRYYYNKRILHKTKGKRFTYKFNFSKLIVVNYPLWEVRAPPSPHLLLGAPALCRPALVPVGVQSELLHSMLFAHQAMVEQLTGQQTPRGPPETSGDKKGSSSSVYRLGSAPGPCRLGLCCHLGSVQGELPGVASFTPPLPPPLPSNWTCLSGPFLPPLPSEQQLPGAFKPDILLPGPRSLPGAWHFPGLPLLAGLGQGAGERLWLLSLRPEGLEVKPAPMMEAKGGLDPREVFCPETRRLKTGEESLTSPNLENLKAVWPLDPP
Procedure, shortened: as §1

[17] = biological target: T11, ETS2 (Homo sapiens, UniProt P15036 1-469)
T11 sequence: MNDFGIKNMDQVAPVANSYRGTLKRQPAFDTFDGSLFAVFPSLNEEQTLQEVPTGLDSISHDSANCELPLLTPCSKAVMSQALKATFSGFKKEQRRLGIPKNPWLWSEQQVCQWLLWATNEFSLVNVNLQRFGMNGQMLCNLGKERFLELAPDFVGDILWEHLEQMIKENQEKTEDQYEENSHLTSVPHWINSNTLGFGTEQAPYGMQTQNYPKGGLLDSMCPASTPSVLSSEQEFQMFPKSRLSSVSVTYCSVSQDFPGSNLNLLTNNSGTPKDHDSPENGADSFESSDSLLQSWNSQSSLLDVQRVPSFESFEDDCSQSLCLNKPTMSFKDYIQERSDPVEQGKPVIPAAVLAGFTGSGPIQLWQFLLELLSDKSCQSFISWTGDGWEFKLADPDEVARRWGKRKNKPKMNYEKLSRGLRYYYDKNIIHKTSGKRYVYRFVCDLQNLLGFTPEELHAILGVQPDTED
Procedure, shortened: as §1

[18] = biological target: T12, ELF5 (Homo sapiens, UniProt Q9UKW6-2 1-255)
T12 sequence: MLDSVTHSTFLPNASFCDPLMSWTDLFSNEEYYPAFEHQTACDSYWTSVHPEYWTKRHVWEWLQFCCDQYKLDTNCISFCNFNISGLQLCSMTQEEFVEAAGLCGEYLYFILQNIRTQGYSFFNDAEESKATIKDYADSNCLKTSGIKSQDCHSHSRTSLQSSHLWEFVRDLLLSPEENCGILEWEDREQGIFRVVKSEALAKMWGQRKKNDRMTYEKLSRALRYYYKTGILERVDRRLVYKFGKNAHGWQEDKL
Procedure, shortened: as §1

[19] = biological target: T13, ETV3 (Homo sapiens, UniProt P41162-2 1-143)
T13 sequence: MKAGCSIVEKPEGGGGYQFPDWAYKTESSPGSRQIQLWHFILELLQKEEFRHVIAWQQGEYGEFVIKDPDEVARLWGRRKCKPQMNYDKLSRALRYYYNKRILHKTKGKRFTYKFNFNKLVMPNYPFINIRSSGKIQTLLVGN
Procedure, shortened: as §1

[20] = biological target: ETV6 (Homo sapiens, UniProt P41212 1-452)
Procedure, shortened: as §1

Sequence of ETV5 (P41161 whole entry): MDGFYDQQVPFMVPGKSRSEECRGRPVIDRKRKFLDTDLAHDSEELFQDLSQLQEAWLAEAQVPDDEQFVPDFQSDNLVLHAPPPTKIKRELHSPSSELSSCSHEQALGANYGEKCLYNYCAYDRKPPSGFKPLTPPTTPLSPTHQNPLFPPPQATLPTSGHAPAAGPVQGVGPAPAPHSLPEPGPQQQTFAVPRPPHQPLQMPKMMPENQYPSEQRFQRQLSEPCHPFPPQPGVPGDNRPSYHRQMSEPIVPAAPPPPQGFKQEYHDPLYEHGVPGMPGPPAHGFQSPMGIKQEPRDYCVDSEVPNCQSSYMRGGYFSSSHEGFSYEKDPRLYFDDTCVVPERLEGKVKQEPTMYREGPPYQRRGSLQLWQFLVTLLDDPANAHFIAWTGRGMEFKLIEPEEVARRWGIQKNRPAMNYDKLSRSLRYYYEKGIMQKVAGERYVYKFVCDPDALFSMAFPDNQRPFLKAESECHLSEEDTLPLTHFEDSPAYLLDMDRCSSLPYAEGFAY
Sequence of ELF4 (Q99607 whole entry): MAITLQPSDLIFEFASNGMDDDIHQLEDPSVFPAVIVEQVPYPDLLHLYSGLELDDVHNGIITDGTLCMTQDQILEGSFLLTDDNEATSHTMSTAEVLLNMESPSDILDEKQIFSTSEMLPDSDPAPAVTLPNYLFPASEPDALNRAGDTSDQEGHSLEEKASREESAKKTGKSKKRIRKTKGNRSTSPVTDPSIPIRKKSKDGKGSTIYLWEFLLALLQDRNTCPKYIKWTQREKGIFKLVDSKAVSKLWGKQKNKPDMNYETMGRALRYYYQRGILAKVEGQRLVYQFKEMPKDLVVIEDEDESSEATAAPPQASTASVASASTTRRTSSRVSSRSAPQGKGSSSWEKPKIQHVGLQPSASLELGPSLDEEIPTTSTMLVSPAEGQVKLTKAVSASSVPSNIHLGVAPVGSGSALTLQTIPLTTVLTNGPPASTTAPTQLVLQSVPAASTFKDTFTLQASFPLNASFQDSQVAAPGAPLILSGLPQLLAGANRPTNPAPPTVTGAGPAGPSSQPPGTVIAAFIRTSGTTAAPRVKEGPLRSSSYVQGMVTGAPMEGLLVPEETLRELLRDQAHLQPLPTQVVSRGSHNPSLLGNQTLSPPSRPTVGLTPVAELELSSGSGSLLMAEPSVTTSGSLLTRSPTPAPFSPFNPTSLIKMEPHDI
Sequence of ETV1 (P50549 whole entry): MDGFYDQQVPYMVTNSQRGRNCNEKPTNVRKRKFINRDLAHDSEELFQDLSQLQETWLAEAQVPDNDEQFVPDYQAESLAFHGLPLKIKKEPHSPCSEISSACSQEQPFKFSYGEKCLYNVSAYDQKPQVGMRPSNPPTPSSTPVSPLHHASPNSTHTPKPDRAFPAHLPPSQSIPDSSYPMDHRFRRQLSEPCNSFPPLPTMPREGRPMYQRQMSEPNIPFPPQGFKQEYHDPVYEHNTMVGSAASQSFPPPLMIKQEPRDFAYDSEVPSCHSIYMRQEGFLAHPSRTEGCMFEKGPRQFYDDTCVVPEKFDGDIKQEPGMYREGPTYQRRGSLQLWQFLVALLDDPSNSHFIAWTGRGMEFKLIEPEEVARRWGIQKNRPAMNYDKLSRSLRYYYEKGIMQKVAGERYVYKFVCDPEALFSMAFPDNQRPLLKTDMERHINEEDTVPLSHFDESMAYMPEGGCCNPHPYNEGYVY
Sequence of ETV6 (P41212 whole entry): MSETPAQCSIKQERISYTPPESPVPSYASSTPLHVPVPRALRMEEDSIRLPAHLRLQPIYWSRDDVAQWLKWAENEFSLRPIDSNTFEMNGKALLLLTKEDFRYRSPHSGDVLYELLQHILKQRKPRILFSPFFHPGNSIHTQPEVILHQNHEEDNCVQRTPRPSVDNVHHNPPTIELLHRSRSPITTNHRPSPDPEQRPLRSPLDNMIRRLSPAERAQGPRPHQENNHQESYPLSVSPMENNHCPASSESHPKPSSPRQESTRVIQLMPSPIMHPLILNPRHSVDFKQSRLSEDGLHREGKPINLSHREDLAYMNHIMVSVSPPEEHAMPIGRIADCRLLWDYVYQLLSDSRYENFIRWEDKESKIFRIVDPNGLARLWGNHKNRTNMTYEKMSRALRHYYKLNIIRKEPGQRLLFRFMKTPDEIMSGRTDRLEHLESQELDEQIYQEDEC
Sequence of ELF1 (P32519 whole entry): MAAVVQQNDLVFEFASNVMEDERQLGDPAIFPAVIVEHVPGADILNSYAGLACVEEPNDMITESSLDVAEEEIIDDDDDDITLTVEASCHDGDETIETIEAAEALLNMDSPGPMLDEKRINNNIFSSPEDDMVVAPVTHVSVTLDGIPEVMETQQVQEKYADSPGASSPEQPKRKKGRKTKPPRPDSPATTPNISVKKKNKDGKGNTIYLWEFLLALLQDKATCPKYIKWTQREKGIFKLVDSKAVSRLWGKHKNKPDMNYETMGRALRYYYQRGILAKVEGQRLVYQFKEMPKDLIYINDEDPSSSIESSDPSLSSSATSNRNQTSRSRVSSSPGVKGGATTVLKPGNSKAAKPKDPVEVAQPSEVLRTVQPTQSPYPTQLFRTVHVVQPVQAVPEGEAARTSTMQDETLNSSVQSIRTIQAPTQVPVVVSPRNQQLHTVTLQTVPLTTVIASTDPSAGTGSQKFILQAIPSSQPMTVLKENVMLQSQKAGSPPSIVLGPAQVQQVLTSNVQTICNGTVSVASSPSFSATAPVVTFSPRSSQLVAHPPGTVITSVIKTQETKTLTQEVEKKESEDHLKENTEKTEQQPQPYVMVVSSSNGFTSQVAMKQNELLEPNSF
Sequence of SPIB (Q01892 whole entry): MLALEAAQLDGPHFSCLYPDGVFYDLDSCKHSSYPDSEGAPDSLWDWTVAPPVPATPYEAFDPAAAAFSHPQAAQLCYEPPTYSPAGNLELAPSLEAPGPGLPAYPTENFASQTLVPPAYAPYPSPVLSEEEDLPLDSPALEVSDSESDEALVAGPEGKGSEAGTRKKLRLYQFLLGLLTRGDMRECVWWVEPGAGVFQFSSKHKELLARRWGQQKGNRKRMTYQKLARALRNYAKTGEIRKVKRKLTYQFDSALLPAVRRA

TTGGTC
binding signal [1]: 1.16 fold enrichment (6-mer frequency, TF over GST control) | binding signal [2]: 1.17 fold enrichment (6-mer frequency, TF over GST control) | binding signal [3]: 1.11 fold enrichment (6-mer frequency, TF over GST control) | binding signal [4]: 1.06 fold enrichment (6-mer frequency, TF over GST control) | binding signal [5]: 1.15 fold enrichment (6-mer frequency, TF over GST control) | binding signal [6]: 1.14 fold enrichment (6-mer frequency, TF over GST control) | binding signal [7]: 1.08 fold enrichment (6-mer frequency, TF over GST control) | binding signal [8]: 1.05 fold enrichment (6-mer frequency, TF over GST control) | binding signal [9]: 1.11 fold enrichment (6-mer frequency, TF over GST control) | binding signal [10]: 1.04 fold enrichment (6-mer frequency, TF over GST control) | binding signal [11]: 1.1 fold enrichment (6-mer frequency, TF over GST control) | binding signal [12]: 1.12 fold enrichment (6-mer frequency, TF over GST control) | binding signal [13]: 1.13 fold enrichment (6-mer frequency, TF over GST control) | binding signal [14]: 1.17 fold enrichment (6-mer frequency, TF over GST control) | binding signal [15]: 1.08 fold enrichment (6-mer frequency, TF over GST control) | binding signal [16]: 1.08 fold enrichment (6-mer frequency, TF over GST control) | binding signal [17]: 1.1 fold enrichment (6-mer frequency, TF over GST control) | binding signal [18]: 1.04 fold enrichment (6-mer frequency, TF over GST control) | binding signal [19]: 1.05 fold enrichment (6-mer frequency, TF over GST control) | binding signal [20]: 1.06 fold enrichment (6-mer frequency, TF over GST control)
